# According to PubChem BioAssay (NCI):
# Compounds without any hit were thinned out: in the full panel of roughly 83,000, 20% have a hit.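 How to read the values: 0–100, growth inhibition (40 = 60% inhibited); 0, no net growth; -100 to 0, cell death (-40 = 40% of starting cells died; -100 = all dead).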 A number with no mark means an inactive call. Activity calls are given as the source filed them. How the source made its calls: active means growth percent below 10; inactive means the rest.
# How the values were obtained:
# Assay in all cases: NCI-60 one-dose screen, 48 h (100 = growth as untreated, 0 = no growth, -100 = all killed)
# Settings in all cases: 10 µM
# [1] = system: SK-MEL-2 melanoma
# [2] = system: EKVX NSCLC
# [3] = system: SN12C renal
# [4] = system: UO-31 renal
# [5] = system: TK-10 renal
# [6] = system: ACHN renal
# [7] = system: A498 renal
# [8] = system: MOLT-4 leukemia
# [9] = system: SR leukemia
# [10] = system: RPMI-8226 leukemia
# [11] = system: OVCAR-8 ovarian
# [12] = system: OVCAR-5 ovarian
# [13] = system: OVCAR-4 ovarian
# [14] = system: SK-OV-3 ovarian
# [15] = system: IGROV1 ovarian
# [16] = system: OVCAR-3 ovarian
# [17] = system: HS 578T breast
# [18] = system: NCI/ADR-RES ovarian
# [19] = system: CCRF-CEM leukemia
Structure (SMILES),growth [1],growth [2],growth [3],growth [4],growth [5],growth [6],growth [7],growth [8],growth [9],growth [10],growth [11],growth [12],growth [13],growth [14] [%],growth [15],growth [16],growth [17],growth [18],growth [19]
N#CCc1csc(Cc2ccccc2)n1,101%,105%,101%,88.7%,89.9%,109%,103%,101%,98.6%,99%,106%,110%,121%,104,108%,106%,99.1%,97.3%,–
O=C(CCC(C(=O)c1ccccc1)c1ccccc1)c1ccccc1 (stereo unspecified),45.4%,76.2%,79.7%,72.1%,102%,72.2%,80.6%,46.2%,25.5%,64.9%,95.3%,88%,91.2%,74.3,79.3%,72.3%,80.1%,38.3%,38.2%
Cc1ccc(Cl)cc1NC(=O)CCl,86.9%,119%,84%,91.3%,96%,104%,105%,32%,43.2%,43.8%,88%,136%,76.9%,93.5,64.4%,99%,94.2%,102%,28.4%
COc1cc(-c2nn(-c3cccc(NC(=O)CCNc4ccc(N5CCOCC5)cc4)c3)cc2-c2ccncc2)ccc1Cl,10.3%,39.4%,27.6%,27.3%,24.7%,15.8%,18.3%,3.1% (active),5.07% (active),15.5%,7.74% (active),49%,26%,34.7,27.3%,14.1%,29.7%,36%,10.9%
CCc1ccc(-c2ccc(-n3nc(C)c4c(N)nc(Cc5ccccc5)nc43)cc2)cc1,36%,83.8%,71.1%,59.2%,75%,35.5%,73.4%,55.7%,21.2%,86%,32.3%,73.5%,63.9%,62.8,68%,80%,57.6%,–,–
CCOC(=O)C(C)(c1ccccc1)c1ccccc1,114%,102%,102%,94%,102%,112%,105%,109%,–,101%,105%,107%,111%,98.9,106%,107%,111%,106%,103%
Cc1c(Cl)cccc1NC(=O)CN1CCOCC1,93.5%,102%,99.9%,83.8%,84.4%,109%,101%,82.3%,86.1%,101%,106%,111%,93.9%,97.1,110%,107%,92.3%,100%,97.2%
COc1cc(C(=O)n2nc(-c3cc(OC)c(OC)c(OC)c3)nc2N)cc(OC)c1OC,91.2%,90.6%,109%,83.2%,98.1%,95.8%,77.6%,81.5%,73.5%,92.4%,102%,97%,94.5%,87.5,105%,101%,103%,99.2%,96.7%
O=C(CCl)Nc1ccc(Cc2ccc(NC(=O)CCl)cc2)cc1,-20.6% (active),-3.32% (active),31.6%,54.5%,83.6%,-20.1% (active),111%,-4.84% (active),5.61% (active),-32.9% (active),0.481% (active),9.56% (active),27%,61.7,-45.9% (active),-32.8% (active),35.7%,2.83% (active),0.0611% (active)
COc1ccc(-c2nnc(SCC(=O)Nc3ccc(C(=O)/C=C/c4ccccc4)cc3)n2-c2ccccc2)cc1OC,100%,120%,84.9%,69.2%,93.1%,98.9%,82.5%,59.7%,–,23.4%,51.3%,104%,62.5%,101,87.4%,88.8%,83.1%,88.3%,93.6%
CC(CN(C)C)Oc1ccccc1NC1=C(Cl)C(=O)C(Nc2ccccc2OC(C)CN(C)C)=C(Cl)C1=O (stereo unspecified),-61.2% (active),-71.7% (active),-96% (active),-99.9% (active),-97.8% (active),-98.4% (active),26.4%,-30.8% (active),-9.43% (active),-34.5% (active),-85.3% (active),-72.2% (active),-97.6% (active),58.9,-76.4% (active),-96.2% (active),3.54% (active),-24.5% (active),-1.98% (active)
CCOC(=O)c1cc(C(=O)c2ccc(F)cc2F)n2ccccc12,91.2%,99.7%,95.9%,72.3%,115%,97.1%,87.9%,87%,73%,77.6%,88%,99.7%,97.8%,88.7,82.3%,103%,93.2%,88.5%,84.7%
Cc1cc(=O)n2nnc3cc(Cl)c(Cl)cc3n12,102%,92.6%,107%,81.3%,102%,90.2%,138%,59.2%,70.5%,97.4%,106%,107%,92.1%,85.2,–,77.8%,122%,101%,23.1%
Nc1nccc(OCCO)n1,99.5%,97.8%,107%,91%,90%,108%,114%,99.9%,95.9%,108%,109%,101%,109%,102,107%,105%,107%,103%,113%
C=CCSC(CC)(CC)C(=O)NC,109%,104%,101%,94.4%,102%,107%,104%,93%,99.3%,101%,105%,104%,109%,105,113%,112%,106%,107%,101%
COc1cc(-c2nn(-c3ccc(NC(=O)NCCNS(=O)(=O)c4ccc(F)cc4)cc3)cc2-c2ccncc2)ccc1Cl,8.8% (active),33%,39.9%,31.5%,28.1%,23.7%,-19.1% (active),11.6%,–,-21.6% (active),9.18% (active),27.1%,41.8%,18.1,27.3%,7.55% (active),21.6%,79.2%,9.28% (active)
S=C(SSC(=S)N(c1ccccc1)c1ccccc1)N(c1ccccc1)c1ccccc1,95.1%,118%,94.5%,97.1%,95.3%,114%,114%,93.9%,92.6%,97.1%,89.8%,111%,113%,100,111%,102%,108%,105%,87.9%
